About 8,800 targets were measured; listed, in parts, are those with a hit and a random draw of the rest. About 0.5% of all pairs of compound and target were hits.
Key:
Assay in all cases: log2 fold change, soluble protein after heating vs DMSO (PISA); higher = thermal stabilisation; K562 lysate, 10 uM; active = over 0.2 and 3.5 SD of the protein, either way, in both replicates (recomputed)
lapatinib = compound: CS(=O)(=O)CCNCc1ccc(-c2ccc3ncnc(Nc4ccc(OCc5cccc(F)c5)c(Cl)c4)c3c2)o1 [lapatinib]
Method in brief: (§1)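 Pellets of K562 cells were dounce-homogenised in PBS pH 7.4 with 1 mM MgCl2, and the crude extract was held at 1 mg/mL protein for a 30 min treatment with 10 μM compound. Aliquots were heated for 3 min over 48°C-58°C and pooled before NP-40 was added to 0.5% at 4°C. The supernatant from 21,000xg for 90 min was quantified by TMTpro 16plex LC-MS/MS with channel sums equalised. Values are reported from duplicates as log-two fold change in thermal stability relative to solvent controls.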

pictilisib = compound: CS(=O)(=O)N1CCN(Cc2cc3nc(-c4cccc5[nH]ncc45)nc(N4CCOCC4)c3s2)CC1 [pictilisib]
Method in brief: as §1

crizotinib = compound: C[C@@H](Oc1cc(-c2cnn(C3CCNCC3)c2)cnc1N)c1c(Cl)ccc(F)c1Cl [crizotinib]
Method in brief: as §1

[1] = compound: C[C@H](C1=CC=C(C=C1)C(=O)NC2=C3C=CNC3=NC=C2)N
Method in brief: as §1

duvelisib = compound: C[C@H](Nc1ncnc2nc[nH]c12)c1cc2cccc(Cl)c2c(=O)n1-c1ccccc1 [duvelisib]
Method in brief: as §1

gandotinib = compound: Cc1cc(Nc2cc(CN3CCOCC3)c3nc(C)c(Cc4ccc(Cl)cc4F)n3n2)n[nH]1 [gandotinib]
Method in brief: as §1

tozasertib = compound: Cc1cc(Nc2cc(N3CCN(C)CC3)nc(Sc3ccc(NC(=O)C4CC4)cc3)n2)n[nH]1 [tozasertib]
Method in brief: as §1

doramapimod = compound: Cc1ccc(-n2nc(C(C)(C)C)cc2NC(=O)Nc2ccc(OCCN3CCOCC3)c3ccccc23)cc1 [doramapimod]
Method in brief: as §1

bafetinib = compound: Cc1ccc(NC(=O)c2ccc(CN3CC[C@H](N(C)C)C3)c(C(F)(F)F)c2)cc1Nc1nccc(-c2cncnc2)n1 [bafetinib]
Method in brief: as §1

[2] = compound: Cc1cccc(CC(=O)N2CCc3c2ccc(-c2cn(C)c4ncnc(N)c24)c3F)n1
Method in brief: as §1

nilotinib = compound: Cc1cn(-c2cc(NC(=O)c3ccc(C)c(Nc4nccc(-c5cccnc5)n4)c3)cc(C(F)(F)F)c2)cn1 [nilotinib]
Method in brief: as §1

[3] = compound: Cc1nc(Nc2n[nH]c3c2CN(C(=O)N[C@H](CN(C)C)c2ccccc2)C3(C)C)c2sccc2n1
Method in brief: as §1

dasatinib = compound: Cc1nc(Nc2ncc(C(=O)Nc3c(C)cccc3Cl)s2)cc(N2CCN(CCO)CC2)n1 [dasatinib]
Method in brief: as §1

[4] = compound: Cc1ncc(-c2ccnc(Nc3ccc(S(C)(=O)=O)cc3)n2)n1C(C)C
Method in brief: as §1

[5] = compound: Cn1cc(-c2ccc3c(c2)CCN3C(=O)Cc2cccc(C(F)(F)F)c2)c2c(N)ncnc21
Method in brief: as §1

quisinostat = compound: Cn1cc(CNCC2CCN(c3ncc(C(=O)NO)cn3)CC2)c2ccccc21 [quisinostat]
Method in brief: as §1

tipifarnib = compound: Cn1cncc1[C@@](N)(c1ccc(Cl)cc1)c1ccc2c(c1)c(-c1cccc(Cl)c1)cc(=O)n2C [tipifarnib]
Method in brief: as §1

[6] = compound: NC(=O)Nc1cc(-c2cccc(F)c2)sc1C(=O)N[C@H]1CCCNC1
Method in brief: as §1

[7] = compound: NC(=O)c1cnc(N[C@@H]2CCCC[C@@H]2N)nc1Nc1cccc(-n2nccn2)c1
Method in brief: as §1

[8] = compound: NC1(c2ccc(-c3nc4ccn5c(=O)[nH]nc5c4cc3-c3ccccc3)cc2)CCC1
Method in brief: as §1

Measured: log2 fold change

GEMIN4 (UniProt P57678)
inactive: lapatinib -0.031 | pictilisib -0.012 | crizotinib -0.065 | [1] -0.013 | duvelisib 0.004 | gandotinib -0.188 | tozasertib -0.009 | doramapimod 0.032 | bafetinib -0.038 | [2] 0.039 | nilotinib -0.001 | [3] -0.014 | dasatinib -0.047 | [4] -0.001 | [5] 0.101 | quisinostat -0.056 | tipifarnib 0.006 | [6] 0.077 | [7] -0.001 | [8] -0.097

DSTN (UniProt P60981)
inactive: lapatinib 0.01 | pictilisib 0.008 | crizotinib 0.007 | [1] -0.02 | duvelisib -0.001 | gandotinib -0.023 | tozasertib 0.031 | doramapimod -0.015 | bafetinib 0.057 | [2] 0.019 | nilotinib 0.01 | [3] 0.012 | dasatinib -0.013 | [4] 0.009 | [5] 0.034 | quisinostat 0.045 | tipifarnib -0.005 | [6] -0.022 | [7] 0.022 | [8] -0.008

DTWD1 (UniProt Q8N5C7)
Sequence of UniProt Q8N5C7 (Q8N5C7 whole entry, looked up): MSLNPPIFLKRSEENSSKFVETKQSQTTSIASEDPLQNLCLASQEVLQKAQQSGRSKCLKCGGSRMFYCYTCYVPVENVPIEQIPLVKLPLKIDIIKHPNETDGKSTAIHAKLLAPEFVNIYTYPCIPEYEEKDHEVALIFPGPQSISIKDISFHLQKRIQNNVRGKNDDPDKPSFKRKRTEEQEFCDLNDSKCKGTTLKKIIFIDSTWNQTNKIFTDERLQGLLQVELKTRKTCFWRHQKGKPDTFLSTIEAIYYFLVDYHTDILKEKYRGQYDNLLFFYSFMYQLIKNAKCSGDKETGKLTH
inactive: lapatinib -0.049 | pictilisib -0.049 | crizotinib 0 | [1] 0.015 | duvelisib 0.06 | gandotinib -0.07 | tozasertib -0.075 | doramapimod 0.035 | bafetinib 0.002 | [2] 0.092 | nilotinib 0.007 | [3] -0.039 | dasatinib -0.034 | [4] 0.01 | [5] -0.02 | quisinostat -0.067 | tipifarnib -0.007 | [6] 0.002 | [7] -0.008 | [8] 0.049

FYB1 isoform 3 (UniProt O15117)
inactive: lapatinib 0.045 | pictilisib -0.008 | crizotinib -0.082 | [1] 0.147 | duvelisib 0.01 | gandotinib -0.051 | tozasertib 0.052 | doramapimod -0.007 | bafetinib -0.062 | [2] -0.058 | nilotinib 0.042 | [3] 0.004 | dasatinib -0.017 | [4] -0.025 | [5] 0.001 | quisinostat -0.068 | tipifarnib -0.012 | [6] 0.034 | [7] 0.005 | [8] 0.021

ESRRA (UniProt P11474)
Sequence of UniProt P11474 (P11474 whole entry, looked up): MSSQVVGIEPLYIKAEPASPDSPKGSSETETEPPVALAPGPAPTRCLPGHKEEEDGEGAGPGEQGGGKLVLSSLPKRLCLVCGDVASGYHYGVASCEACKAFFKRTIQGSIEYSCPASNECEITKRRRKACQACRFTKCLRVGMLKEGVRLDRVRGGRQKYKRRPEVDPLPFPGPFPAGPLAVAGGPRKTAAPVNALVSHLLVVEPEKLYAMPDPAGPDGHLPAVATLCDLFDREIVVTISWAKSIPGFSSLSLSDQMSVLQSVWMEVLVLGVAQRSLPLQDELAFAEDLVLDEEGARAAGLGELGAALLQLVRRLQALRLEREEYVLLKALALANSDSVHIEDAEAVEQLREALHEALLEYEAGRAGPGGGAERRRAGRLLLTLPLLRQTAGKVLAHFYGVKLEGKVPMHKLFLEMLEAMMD
active: [1] 0.444
inactive: lapatinib 0.026 | pictilisib -0.049 | crizotinib -0.025 | duvelisib 0.088 | gandotinib -0.115 | tozasertib 0.088 | doramapimod -0.028 | bafetinib 0.052 | [2] -0.149 | nilotinib -0.121 | [3] 0.016 | dasatinib 0.061 | [4] 0.035 | [5] -0.096 | quisinostat -0.038 | tipifarnib 0.008 | [6] 0.158 | [7] -0.016 | [8] 0.016

GEMIN2 (UniProt O14893)
inactive: lapatinib -0.025 | pictilisib -0.029 | crizotinib 0.059 | [1] -0.12 | duvelisib 0.075 | gandotinib 0 | tozasertib -0.021 | doramapimod -0.092 | bafetinib -0.053 | [2] 0.139 | nilotinib -0.019 | [3] 0.014 | dasatinib -0.03 | [4] 0.032 | [5] -0.033 | quisinostat 0.142 | tipifarnib 0.059 | [6] 0.004 | [7] -0.039 | [8] 0.049

FLAD1 (UniProt Q8NFF5)
Sequence of UniProt Q8NFF5 (Q8NFF5 whole entry, looked up): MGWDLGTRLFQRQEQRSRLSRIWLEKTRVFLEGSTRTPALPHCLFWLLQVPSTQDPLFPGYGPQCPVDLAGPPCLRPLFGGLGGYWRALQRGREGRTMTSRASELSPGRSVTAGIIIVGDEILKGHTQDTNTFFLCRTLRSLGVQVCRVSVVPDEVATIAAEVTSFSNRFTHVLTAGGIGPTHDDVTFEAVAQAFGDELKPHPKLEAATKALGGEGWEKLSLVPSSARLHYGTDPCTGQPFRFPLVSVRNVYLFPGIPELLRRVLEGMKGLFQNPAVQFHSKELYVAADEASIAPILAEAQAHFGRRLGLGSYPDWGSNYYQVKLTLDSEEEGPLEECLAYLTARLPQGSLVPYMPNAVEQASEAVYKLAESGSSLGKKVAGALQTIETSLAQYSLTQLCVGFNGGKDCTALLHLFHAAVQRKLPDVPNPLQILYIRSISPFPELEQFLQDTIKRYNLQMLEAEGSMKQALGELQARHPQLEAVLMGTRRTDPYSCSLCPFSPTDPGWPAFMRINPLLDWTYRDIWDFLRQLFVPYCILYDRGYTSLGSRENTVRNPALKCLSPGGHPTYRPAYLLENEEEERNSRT
inactive: lapatinib 0.007 | pictilisib 0.002 | crizotinib -0.024 | [1] 0.021 | duvelisib 0.05 | gandotinib 0.044 | tozasertib -0.052 | doramapimod -0.02 | bafetinib -0.052 | [2] -0.05 | nilotinib 0.051 | [3] -0.026 | dasatinib 0.002 | [4] 0.024 | [5] 0.019 | quisinostat -0.129 | tipifarnib 0 | [6] 0.03 | [7] 0.017 | [8] -0.026

ERCC4 (UniProt Q92889)
active: [1] -0.544
inactive: lapatinib -0.023 | pictilisib -0.013 | crizotinib -0.031 | duvelisib 0.003 | gandotinib 0.054 | tozasertib -0.059 | doramapimod 0.087 | bafetinib -0.101 | [2] 0.159 | nilotinib -0.047 | [3] -0.002 | dasatinib 0.01 | [4] -0.05 | [5] 0.033 | quisinostat -0.105 | tipifarnib -0.007 | [6] 0.041 | [7] 0.027 | [8] -0.004

EDC4 (UniProt Q6P2E9)
inactive: lapatinib -0.025 | pictilisib -0.029 | crizotinib -0.01 | [1] -0.044 | duvelisib 0.016 | gandotinib -0.027 | tozasertib -0.016 | doramapimod -0.014 | bafetinib -0.043 | [2] 0.049 | nilotinib 0 | [3] 0.007 | dasatinib -0.058 | [4] 0.007 | [5] -0.002 | quisinostat -0.071 | tipifarnib -0.001 | [6] 0.01 | [7] 0.027 | [8] 0.011

EXOC5 (UniProt O00471)
Sequence of UniProt O00471 (O00471 whole entry, looked up): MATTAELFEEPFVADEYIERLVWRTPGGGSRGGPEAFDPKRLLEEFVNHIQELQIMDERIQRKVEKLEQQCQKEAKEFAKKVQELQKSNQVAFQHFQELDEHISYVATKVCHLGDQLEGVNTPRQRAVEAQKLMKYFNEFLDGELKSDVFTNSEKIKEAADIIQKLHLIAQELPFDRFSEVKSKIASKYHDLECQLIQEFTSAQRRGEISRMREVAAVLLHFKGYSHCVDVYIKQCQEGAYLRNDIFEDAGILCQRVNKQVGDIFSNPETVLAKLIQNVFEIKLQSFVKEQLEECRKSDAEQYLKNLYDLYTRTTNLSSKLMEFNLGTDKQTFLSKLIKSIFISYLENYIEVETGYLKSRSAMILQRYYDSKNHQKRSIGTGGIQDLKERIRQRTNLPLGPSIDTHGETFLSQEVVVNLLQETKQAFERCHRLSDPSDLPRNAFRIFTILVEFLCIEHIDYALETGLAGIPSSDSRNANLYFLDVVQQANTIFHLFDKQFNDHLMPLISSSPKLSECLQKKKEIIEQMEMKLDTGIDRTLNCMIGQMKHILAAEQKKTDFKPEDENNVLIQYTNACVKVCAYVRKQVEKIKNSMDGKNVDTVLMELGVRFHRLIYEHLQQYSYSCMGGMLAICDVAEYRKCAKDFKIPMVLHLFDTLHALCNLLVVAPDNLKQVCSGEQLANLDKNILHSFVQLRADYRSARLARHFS
inactive: lapatinib -0.012 | pictilisib 0.017 | crizotinib -0.067 | [1] 0.055 | duvelisib -0.027 | gandotinib -0.202 | tozasertib 0.025 | doramapimod 0.027 | bafetinib -0.033 | [2] 0.003 | nilotinib 0.008 | [3] -0.025 | dasatinib -0.063 | [4] -0.003 | [5] 0.047 | quisinostat -0.044 | tipifarnib 0.006 | [6] 0.014 | [7] 0.01 | [8] 0.002

EED, A0A5F9ZI63
inactive: lapatinib 0.047 | pictilisib -0.014 | crizotinib -0.001 | [1] -0.041 | duvelisib -0.006 | gandotinib 0.022 | tozasertib -0.01 | doramapimod 0.006 | bafetinib 0.033 | [2] 0.076 | nilotinib -0.019 | [3] 0.035 | dasatinib -0.022 | [4] -0.005 | [5] -0.027 | quisinostat 0 | tipifarnib 0.006 | [6] 0.026 | [7] -0.006 | [8] -0.015

GCN1 (UniProt Q92616)
Sequence of UniProt Q92616 (Q92616 whole entry, looked up): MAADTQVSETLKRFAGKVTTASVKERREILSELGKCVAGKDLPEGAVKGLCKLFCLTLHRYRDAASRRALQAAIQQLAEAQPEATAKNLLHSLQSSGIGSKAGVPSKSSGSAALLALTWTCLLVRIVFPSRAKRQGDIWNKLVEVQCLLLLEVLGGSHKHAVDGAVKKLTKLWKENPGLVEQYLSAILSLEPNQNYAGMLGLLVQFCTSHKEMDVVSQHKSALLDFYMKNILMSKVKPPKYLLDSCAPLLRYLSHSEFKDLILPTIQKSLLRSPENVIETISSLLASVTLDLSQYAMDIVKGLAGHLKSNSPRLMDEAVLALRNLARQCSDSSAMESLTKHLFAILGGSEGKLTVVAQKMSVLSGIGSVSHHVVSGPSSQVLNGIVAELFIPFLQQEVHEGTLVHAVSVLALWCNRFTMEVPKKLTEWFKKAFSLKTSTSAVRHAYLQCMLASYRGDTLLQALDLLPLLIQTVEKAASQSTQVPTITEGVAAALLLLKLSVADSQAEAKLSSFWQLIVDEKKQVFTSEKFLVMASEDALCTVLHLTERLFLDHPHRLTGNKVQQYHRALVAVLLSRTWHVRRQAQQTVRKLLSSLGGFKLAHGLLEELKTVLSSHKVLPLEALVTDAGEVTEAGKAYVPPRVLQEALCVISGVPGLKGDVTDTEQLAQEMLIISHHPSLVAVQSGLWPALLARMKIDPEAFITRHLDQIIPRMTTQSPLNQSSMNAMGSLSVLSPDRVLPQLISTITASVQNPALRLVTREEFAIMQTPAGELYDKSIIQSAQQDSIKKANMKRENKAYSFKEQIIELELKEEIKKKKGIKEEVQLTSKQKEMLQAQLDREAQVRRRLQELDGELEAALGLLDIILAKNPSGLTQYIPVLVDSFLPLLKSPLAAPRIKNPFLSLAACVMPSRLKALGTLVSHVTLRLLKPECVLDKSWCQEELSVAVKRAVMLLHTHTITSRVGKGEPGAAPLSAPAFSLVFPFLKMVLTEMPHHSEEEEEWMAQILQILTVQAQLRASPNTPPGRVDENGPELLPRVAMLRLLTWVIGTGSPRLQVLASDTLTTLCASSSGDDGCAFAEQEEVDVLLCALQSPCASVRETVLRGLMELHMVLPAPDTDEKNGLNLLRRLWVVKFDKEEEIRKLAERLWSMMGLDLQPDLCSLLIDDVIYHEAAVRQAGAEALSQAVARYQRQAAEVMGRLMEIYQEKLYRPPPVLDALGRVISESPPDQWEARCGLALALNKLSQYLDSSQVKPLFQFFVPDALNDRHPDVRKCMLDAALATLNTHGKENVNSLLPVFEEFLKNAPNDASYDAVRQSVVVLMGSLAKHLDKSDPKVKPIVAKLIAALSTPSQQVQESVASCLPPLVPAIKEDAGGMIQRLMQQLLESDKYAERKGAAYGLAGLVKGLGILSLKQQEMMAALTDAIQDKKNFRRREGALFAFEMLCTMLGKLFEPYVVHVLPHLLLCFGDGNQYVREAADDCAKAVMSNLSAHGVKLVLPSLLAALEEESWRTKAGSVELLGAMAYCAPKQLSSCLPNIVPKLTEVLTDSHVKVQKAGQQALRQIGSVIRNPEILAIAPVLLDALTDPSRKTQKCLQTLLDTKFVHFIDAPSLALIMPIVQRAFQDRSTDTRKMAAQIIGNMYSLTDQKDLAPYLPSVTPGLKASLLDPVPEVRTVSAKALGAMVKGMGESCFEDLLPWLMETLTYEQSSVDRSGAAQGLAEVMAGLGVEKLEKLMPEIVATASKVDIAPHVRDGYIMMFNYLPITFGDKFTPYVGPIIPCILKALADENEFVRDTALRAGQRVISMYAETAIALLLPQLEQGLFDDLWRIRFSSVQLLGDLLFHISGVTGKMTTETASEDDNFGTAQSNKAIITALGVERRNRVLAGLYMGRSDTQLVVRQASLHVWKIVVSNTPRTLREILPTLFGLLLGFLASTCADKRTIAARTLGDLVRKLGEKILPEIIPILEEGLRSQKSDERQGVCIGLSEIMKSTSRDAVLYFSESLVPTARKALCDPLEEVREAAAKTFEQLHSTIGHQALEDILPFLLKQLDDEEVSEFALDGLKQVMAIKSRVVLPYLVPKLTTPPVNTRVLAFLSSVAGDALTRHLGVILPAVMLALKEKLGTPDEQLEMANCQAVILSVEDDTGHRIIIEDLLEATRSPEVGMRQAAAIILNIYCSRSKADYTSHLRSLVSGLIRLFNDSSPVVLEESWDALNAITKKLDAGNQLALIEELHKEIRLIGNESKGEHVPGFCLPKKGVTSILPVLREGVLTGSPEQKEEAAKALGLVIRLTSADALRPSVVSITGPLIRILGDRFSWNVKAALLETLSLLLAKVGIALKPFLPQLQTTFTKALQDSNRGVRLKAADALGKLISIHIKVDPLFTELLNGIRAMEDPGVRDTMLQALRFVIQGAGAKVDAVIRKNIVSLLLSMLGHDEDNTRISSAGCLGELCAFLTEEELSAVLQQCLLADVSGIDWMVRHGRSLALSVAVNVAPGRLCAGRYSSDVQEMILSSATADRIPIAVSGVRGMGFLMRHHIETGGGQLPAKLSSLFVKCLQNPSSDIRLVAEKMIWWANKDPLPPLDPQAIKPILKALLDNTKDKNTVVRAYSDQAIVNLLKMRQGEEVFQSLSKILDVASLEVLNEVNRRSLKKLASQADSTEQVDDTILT
inactive: lapatinib -0.034 | pictilisib -0.027 | crizotinib -0.125 | [1] -0.002 | duvelisib 0.008 | gandotinib -0.121 | tozasertib 0.017 | doramapimod 0.019 | bafetinib -0.049 | [2] 0.053 | nilotinib 0.015 | [3] -0.017 | dasatinib -0.071 | [4] 0.001 | [5] 0.066 | quisinostat -0.072 | tipifarnib -0.01 | [6] 0.047 | [7] 0.001 | [8] -0.037

GEMIN5 (UniProt Q8TEQ6)
inactive: lapatinib -0.025 | pictilisib -0.006 | crizotinib -0.069 | [1] -0.029 | duvelisib 0.001 | gandotinib -0.087 | tozasertib 0.009 | doramapimod 0.012 | bafetinib -0.053 | [2] 0.017 | nilotinib -0.003 | [3] -0.001 | dasatinib -0.046 | [4] 0.001 | [5] 0.037 | quisinostat -0.102 | tipifarnib 0.015 | [6] 0.031 | [7] 0.003 | [8] -0.027

EDC3 (UniProt Q96F86)
inactive: lapatinib -0.007 | pictilisib -0.034 | crizotinib -0.012 | [1] -0.021 | duvelisib 0.014 | gandotinib 0.032 | tozasertib -0.007 | doramapimod 0.024 | bafetinib -0.008 | [2] -0.003 | nilotinib 0.045 | [3] 0.016 | dasatinib -0.022 | [4] -0.031 | [5] 0.004 | quisinostat -0.006 | tipifarnib -0.069 | [6] -0.019 | [7] -0.014 | [8] 0.017

FIGNL1 (UniProt Q6PIW4)
inactive: lapatinib 0 | pictilisib -0.03 | crizotinib -0.078 | [1] -0.035 | duvelisib 0.002 | gandotinib -0.071 | tozasertib 0.003 | doramapimod -0.018 | bafetinib -0.024 | [2] 0.007 | nilotinib -0.011 | [3] 0.037 | dasatinib -0.101 | [4] 0.054 | [5] 0.068 | quisinostat -0.08 | tipifarnib -0.044 | [6] 0.035 | [7] -0.02 | [8] -0.035

EIF3I (UniProt Q13347)
Sequence of UniProt Q13347 (Q13347 whole entry, looked up): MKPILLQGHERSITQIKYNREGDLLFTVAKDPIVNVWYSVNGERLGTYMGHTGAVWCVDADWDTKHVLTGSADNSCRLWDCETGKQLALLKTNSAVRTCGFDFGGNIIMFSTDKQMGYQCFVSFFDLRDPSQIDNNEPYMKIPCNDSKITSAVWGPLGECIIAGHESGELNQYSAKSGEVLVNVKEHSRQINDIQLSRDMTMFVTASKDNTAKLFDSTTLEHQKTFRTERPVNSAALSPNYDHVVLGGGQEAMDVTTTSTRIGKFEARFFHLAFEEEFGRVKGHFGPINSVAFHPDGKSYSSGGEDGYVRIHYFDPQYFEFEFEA
inactive: lapatinib -0.009 | pictilisib -0.015 | crizotinib -0.004 | [1] -0.003 | duvelisib -0.009 | gandotinib -0.022 | tozasertib 0.008 | doramapimod 0.029 | bafetinib -0.052 | [2] 0.01 | nilotinib 0.022 | [3] -0.004 | dasatinib -0.018 | [4] 0.013 | [5] 0.044 | quisinostat -0.009 | tipifarnib 0.018 | [6] 0.036 | [7] 0 | [8] -0.013

Source: the supplement of paper PMC10849652
